Data published in the supplement of paper PMC11732987, “Enantioselective OTUD7B fragment discovery through chemoproteomics screening and high-throughput optimisation” (Communications Chemistry, 2025).

Tests used:
Assay in all cases: log2 ratio of Biotin-Ahx-Ub-VS probe labelling (fragment/DMSO); higher = less target engagement (more negative = stronger competition), active = hit call of the paper (q ≤ 0.05, log2 ratio ≤ -1)
Conditions in all cases: compound concentration: 200 uM; treatment time: 3 h
OTUD6B = target: T1, OTUD6B (UniProt Q8N6M0)
T1 sequence (whole entry): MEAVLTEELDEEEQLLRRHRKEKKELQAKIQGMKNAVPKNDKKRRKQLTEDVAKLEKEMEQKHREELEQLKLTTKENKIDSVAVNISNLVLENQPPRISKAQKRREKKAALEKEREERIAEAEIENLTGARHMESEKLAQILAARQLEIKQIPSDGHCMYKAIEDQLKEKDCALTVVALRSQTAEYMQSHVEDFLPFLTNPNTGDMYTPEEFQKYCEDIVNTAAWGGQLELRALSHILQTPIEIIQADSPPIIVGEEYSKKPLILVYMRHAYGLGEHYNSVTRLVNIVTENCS
Procedure, shortened: (§1)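 The table lists average log2 ratios of fragment over vehicle, from an unpaired t-test on global-median-normalised Spectronaut label-free quantities. Proteins with ≥2 unique peptides were used. Samples were HEK293T lysate (495 µg) treated in triplicate with fragment at 200 µM or vehicle for 3 h, then with Biotin-Ahx-Ub-VS (0.5 µM final) for 1 h, with labelled DUBs NeutrAvidin-enriched and run by diaPASEF LC-MS/MS.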

OTUD7B = target: T2, OTUD7B (UniProt Q6GQQ9)
T2 sequence (whole entry): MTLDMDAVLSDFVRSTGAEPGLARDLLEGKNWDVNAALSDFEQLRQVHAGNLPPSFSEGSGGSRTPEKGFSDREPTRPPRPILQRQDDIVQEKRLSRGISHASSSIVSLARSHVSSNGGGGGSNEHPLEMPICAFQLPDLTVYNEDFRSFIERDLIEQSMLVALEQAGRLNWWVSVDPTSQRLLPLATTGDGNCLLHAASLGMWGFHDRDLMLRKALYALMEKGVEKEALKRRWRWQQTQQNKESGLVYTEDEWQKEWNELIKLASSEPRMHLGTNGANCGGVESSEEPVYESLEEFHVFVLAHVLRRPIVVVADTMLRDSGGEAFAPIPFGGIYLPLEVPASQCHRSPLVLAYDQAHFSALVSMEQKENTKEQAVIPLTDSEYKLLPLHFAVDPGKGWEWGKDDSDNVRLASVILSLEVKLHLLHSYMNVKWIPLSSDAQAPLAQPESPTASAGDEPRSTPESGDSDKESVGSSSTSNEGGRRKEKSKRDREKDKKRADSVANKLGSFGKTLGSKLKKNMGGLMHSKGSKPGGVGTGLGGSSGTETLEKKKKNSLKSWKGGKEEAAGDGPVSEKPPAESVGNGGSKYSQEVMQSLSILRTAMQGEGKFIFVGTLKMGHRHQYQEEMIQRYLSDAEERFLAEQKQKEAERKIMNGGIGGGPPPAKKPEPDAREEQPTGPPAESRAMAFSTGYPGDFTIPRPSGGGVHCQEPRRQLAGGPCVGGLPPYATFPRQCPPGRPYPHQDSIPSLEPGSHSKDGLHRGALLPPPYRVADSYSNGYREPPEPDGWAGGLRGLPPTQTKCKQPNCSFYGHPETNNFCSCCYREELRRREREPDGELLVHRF
Procedure, shortened: as §1

PRPF8 = PRPF8 (UniProt Q6P2Q9)
Procedure, shortened: as §1

PSMD7 = target: T3, PSMD7 (UniProt P51665)
T3 sequence (whole entry): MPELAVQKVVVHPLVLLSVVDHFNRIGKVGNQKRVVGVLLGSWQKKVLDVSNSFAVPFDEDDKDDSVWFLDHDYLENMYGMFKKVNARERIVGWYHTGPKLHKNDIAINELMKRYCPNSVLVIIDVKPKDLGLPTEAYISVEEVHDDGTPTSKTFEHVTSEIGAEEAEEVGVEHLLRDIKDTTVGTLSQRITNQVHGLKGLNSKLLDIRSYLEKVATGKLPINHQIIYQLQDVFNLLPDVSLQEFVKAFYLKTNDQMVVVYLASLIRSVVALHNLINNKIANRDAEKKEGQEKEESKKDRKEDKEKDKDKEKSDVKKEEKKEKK
Procedure, shortened: as §1

UCHL1 = UCHL1 (UniProt P09936)
Chain of UCHL1 (P09936 whole entry, looked up): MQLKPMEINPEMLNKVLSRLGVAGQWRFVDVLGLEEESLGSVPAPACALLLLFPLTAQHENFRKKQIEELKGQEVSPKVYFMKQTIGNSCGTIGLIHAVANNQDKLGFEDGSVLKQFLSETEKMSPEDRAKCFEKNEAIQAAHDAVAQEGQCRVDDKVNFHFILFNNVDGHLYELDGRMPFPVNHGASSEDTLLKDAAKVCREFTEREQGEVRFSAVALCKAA
Procedure, shortened: as §1

UCHL3 = target: T4, UCHL3 (UniProt P15374)
T4 sequence (whole entry): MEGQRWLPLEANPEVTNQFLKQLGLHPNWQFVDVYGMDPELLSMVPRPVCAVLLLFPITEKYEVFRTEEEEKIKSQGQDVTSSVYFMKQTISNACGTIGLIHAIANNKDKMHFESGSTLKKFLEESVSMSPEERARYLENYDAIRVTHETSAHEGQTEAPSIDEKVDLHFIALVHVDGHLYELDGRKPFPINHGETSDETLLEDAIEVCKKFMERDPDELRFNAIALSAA
Procedure, shortened: as §1

UCHL5 = target: T5, UCHL5 (UniProt Q9Y5K5)
T5 sequence (whole entry): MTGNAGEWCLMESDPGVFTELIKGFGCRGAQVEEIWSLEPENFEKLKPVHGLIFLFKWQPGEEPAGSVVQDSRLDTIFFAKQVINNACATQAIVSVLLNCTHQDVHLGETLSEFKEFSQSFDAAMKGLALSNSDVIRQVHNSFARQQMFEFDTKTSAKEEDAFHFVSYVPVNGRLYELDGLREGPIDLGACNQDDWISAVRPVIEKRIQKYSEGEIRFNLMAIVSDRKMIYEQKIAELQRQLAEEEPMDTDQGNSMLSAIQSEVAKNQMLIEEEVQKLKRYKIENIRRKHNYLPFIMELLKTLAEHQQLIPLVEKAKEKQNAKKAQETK
Procedure, shortened: as §1

USP10 = USP10 (UniProt Q14694)
Chain of USP10 (Q14694 whole entry): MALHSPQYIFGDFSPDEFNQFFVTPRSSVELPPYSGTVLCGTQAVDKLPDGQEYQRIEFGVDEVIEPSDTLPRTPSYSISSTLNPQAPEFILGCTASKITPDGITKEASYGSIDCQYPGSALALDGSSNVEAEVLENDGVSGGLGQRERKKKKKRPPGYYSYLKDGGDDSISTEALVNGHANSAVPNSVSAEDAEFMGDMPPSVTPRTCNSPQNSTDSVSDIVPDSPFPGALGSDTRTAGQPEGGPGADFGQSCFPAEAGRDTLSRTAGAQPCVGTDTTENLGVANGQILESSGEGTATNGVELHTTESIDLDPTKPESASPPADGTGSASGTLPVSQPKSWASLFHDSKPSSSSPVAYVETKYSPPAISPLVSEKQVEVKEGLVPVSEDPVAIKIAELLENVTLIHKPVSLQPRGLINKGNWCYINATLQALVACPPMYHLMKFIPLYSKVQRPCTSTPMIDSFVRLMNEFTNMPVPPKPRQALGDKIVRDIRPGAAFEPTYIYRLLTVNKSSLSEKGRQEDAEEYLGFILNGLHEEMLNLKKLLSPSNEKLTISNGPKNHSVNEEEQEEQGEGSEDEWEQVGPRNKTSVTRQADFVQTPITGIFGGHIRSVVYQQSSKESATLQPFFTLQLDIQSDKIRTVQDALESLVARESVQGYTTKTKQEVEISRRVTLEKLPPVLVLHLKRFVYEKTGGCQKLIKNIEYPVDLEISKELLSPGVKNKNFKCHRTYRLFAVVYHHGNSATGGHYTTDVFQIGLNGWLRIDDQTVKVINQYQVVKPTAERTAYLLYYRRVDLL
Procedure, shortened: as §1

USP15 = target: T6, USP15 (UniProt Q9Y4E8)
T6 sequence (whole entry): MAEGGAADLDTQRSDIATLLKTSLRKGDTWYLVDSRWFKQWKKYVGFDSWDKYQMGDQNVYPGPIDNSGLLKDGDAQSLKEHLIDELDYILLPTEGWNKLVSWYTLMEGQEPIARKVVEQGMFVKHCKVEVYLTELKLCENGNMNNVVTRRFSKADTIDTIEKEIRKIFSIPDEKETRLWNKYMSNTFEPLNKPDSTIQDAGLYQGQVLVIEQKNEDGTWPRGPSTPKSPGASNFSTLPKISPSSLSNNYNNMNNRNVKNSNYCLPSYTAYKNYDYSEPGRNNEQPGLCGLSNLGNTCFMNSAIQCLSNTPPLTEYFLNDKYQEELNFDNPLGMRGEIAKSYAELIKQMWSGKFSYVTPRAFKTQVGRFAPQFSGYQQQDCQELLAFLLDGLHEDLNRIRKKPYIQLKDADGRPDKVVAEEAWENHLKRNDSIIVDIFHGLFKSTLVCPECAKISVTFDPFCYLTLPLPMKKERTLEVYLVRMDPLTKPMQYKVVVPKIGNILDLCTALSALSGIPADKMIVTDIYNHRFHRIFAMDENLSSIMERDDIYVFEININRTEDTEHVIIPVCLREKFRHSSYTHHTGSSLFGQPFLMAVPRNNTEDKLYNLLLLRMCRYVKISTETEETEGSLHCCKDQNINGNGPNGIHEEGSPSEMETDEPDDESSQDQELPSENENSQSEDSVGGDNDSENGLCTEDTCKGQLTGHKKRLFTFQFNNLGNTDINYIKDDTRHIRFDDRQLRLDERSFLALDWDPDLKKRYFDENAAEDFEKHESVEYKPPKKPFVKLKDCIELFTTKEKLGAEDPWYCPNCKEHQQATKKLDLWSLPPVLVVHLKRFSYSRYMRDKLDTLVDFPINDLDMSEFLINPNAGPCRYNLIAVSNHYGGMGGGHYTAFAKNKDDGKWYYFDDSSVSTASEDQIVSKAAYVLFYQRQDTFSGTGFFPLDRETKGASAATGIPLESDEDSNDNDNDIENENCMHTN
Procedure, shortened: as §1

USP16 = USP16 (UniProt Q9Y5T5)
Chain of USP16 (Q9Y5T5 whole entry, looked up): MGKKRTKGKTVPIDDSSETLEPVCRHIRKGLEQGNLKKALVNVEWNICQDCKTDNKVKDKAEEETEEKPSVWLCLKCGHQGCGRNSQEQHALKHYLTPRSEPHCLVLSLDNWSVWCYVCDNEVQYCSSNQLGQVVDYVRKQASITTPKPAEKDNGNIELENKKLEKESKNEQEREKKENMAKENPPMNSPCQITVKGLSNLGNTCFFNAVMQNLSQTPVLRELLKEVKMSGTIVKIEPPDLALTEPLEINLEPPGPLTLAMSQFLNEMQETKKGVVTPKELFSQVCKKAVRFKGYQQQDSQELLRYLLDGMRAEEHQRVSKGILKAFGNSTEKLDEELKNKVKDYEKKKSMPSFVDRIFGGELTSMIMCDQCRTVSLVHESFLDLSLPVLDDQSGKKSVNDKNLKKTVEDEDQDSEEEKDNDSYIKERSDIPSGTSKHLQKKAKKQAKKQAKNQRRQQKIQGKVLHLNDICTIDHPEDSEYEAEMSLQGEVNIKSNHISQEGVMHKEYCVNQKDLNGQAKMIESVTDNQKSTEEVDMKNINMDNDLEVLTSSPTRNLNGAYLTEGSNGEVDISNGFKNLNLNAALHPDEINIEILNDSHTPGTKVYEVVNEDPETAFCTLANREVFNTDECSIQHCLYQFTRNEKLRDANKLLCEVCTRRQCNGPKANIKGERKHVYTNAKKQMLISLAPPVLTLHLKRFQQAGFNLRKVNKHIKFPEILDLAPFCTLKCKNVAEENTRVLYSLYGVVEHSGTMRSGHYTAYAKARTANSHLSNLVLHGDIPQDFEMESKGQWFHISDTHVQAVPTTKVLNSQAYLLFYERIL
Procedure, shortened: as §1

Measured: log2 ratio of Biotin-Ahx-Ub-VS probe labelling

Cc1cccc2nc(CCNC(=O)CCl)cn12.Cl
inactive: OTUD6B -0.459 | OTUD7B -0.556 | PRPF8 -0.224 | PSMD7 -0.141 | UCHL3 -0.0466 | UCHL5 -0.344 | USP10 -0.121 | USP15 -0.369 | USP16 0.0184
active: UCHL1 -2.08
